In all, about 310,000 compounds went through this assay and about 14,000 (4.5%) showed an effect of 50% or more. Effects have a minus sign here. This excerpt belongs to a sample that is enriched for strong results.
Target: human ether-à-go-go-related gene (hERG) potassium channel (human, UniProt Q12809)
Experiment: primary screen, population patch clamp on CHO cells stably expressing hERG; higher = less effect of the substance
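Note: peak tail current of the secondary pulse compared with the same well before compound.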

human ether-à-go-go-related gene (hERG) potassium channel, sequence (Q12809 whole entry, looked up): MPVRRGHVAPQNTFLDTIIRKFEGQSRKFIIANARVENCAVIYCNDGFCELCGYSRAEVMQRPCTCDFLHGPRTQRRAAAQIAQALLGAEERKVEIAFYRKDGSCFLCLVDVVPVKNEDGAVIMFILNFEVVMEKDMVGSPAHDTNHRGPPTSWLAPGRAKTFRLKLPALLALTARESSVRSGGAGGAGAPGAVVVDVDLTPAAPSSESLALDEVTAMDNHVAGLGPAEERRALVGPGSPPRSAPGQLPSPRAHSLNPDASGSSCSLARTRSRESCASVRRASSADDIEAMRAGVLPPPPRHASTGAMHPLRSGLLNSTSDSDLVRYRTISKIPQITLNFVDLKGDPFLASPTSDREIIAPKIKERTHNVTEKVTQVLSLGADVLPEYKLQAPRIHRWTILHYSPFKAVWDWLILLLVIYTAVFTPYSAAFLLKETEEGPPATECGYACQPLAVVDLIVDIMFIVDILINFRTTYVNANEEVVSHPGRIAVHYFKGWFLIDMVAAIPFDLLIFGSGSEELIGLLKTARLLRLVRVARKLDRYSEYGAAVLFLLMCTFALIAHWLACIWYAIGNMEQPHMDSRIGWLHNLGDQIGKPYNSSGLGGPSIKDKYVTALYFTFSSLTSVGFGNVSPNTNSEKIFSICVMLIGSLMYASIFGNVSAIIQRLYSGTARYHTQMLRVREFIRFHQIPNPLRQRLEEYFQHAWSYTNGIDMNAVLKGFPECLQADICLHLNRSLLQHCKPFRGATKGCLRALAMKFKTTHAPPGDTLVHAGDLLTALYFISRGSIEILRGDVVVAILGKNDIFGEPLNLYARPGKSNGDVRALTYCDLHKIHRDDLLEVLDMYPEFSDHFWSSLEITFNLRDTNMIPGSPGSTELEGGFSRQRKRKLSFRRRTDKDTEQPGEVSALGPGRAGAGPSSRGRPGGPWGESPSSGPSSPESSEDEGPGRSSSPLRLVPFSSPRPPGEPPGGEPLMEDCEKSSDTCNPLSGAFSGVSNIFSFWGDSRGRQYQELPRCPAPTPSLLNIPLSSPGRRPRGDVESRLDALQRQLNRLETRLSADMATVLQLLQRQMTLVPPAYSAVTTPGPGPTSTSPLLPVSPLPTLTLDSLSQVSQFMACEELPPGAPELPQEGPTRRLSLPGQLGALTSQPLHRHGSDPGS

First: CN(Cc1ccc2ccccc2c1)C(=O)c1ccc(C(F)(F)F)cc1
Second: CC(=O)c1ccc(N(CC(=O)NCCc2ccccc2)C(=O)c2csnn2)cc1
The “hERG current change (%, negative = inhibition) at 10uM” value of the first is higher: 26.1% for the first, -52.4% for the second.

Compared with `CCN1C(=O)N(c2ccc(Cl)cc2)C(C)=CC1(C)C`, `CC1(C)C(=O)N(c2ccccc2)C(=O)c2ccccc21` is higher in “hERG current change (%, negative = inhibition) at 10uM” value: 6.6% for the first, 9.68% for the second.

First: COc1ccc(C(=O)Nc2ccc(Cl)cc2F)cc1S(=O)(=O)N1CCCC1
Second: COc1ccc(OC)c(/C=N/N2CCN(c3ccc(Cl)cc3)CC2)c1
The “hERG current change (%, negative = inhibition) at 10uM” value of the first is lower: -48.1% for the first, 8.58% for the second.

Compared with `C=C1c2ccccc2NC(=O)N1c1ccc(OC)cc1`, `COc1ccc(-c2nnn(-c3cc(Cl)cc(Cl)c3)c2N)cc1` is higher in “hERG current change (%, negative = inhibition) at 10uM” value: 12.8% for the first, 18.3% for the second.

First: CC(O)CNc1nc2c(c(=O)n(Cc3ccc(Cl)c(Cl)c3)c(=O)n2C)n1C (stereo not shown)
Second: Cc1ccc(Cc2nnc(SCC(=O)Nc3c(C)cccc3C)[nH]c2=O)cc1
The “hERG current change (%, negative = inhibition) at 10uM” value of the first is lower: -17.3% for the first, -9.17% for the second.

First: O=C(O)C(=O)O.OCCN(Cc1ccccc1)Cc1ccccc1O
Second: O=C(CN(C(=O)c1csnn1)c1ccccc1)NCCc1ccccc1
The “hERG current change (%, negative = inhibition) at 10uM” value of the first is higher: 5.17% for the first, -15% for the second.

Compared with `C=CCN1C(=O)C2C(C(=O)NCc3ccccc3)C3(C)C=CC2(O3)C1C(=O)NC(C)(C)C` (stereo not shown), `COC(=O)Cc1ccc(NC(=S)NCc2ccccc2)cc1` is lower in “hERG current change (%, negative = inhibition) at 10uM” value: 19.5% for the first, 0.941% for the second.

Compared with `COC(=O)Cc1ccc(NC(=S)NCc2ccc(F)cc2)cc1`, `COC(=O)Cc1ccc(NC(=S)NCc2ccc(OC)cc2)cc1` is higher in “hERG current change (%, negative = inhibition) at 10uM” value: -74.4% for the first, -18.2% for the second.

Going from `COc1cc(C(=O)NC2CCN(Cc3nnnn3Cc3cccs3)CC2)cc(OC)c1OC` to `Cc1cc2nc(C3CCN(Cc4nnnn4Cc4cccs4)CC3)[nH]c2cc1C`, the “hERG current change (%, negative = inhibition) at 10uM” value falls from -5.59% to -83%.

First: c1csc(Cn2nnnc2CN2CCN(c3nc4ccccc4s3)CC2)c1
Second: Cl.c1ccc(Cn2nnnc2CN2CCCC2)cc1
The “hERG current change (%, negative = inhibition) at 10uM” value of the first is lower: -46% for the first, 2.31% for the second.

First: Cc1cc2nc(C3CCN(Cc4nnnn4Cc4ccccc4)CC3)[nH]c2cc1C
Second: Cc1cc2nc(C3CCN(CC4COc5ccccc5O4)CC3)[nH]c2cc1C (stereo not shown)
The “hERG current change (%, negative = inhibition) at 10uM” value of the first is higher: -52.3% for the first, -73.9% for the second.

Going from `CCN1CCN(CC2COc3ccccc3O2)CC1.Cl` (stereo not shown) to `Cc1ccccc1C(=O)NC1CCN(Cc2nnnn2Cc2ccccc2)CC1`, the “hERG current change (%, negative = inhibition) at 10uM” value falls from -4.7% to -47.8%.

Going from `CCN(CC)C(=O)CN1CCC(c2nc3cc(C)c(C)cc3[nH]2)CC1` to `CCc1c(C)c2cc(Cl)c(O)c(CN(CC)CC)c2oc1=O`, the “hERG current change (%, negative = inhibition) at 10uM” value rises from -15.7% to 0.288%.

Compared with `S=c1nccc(-c2ccc(Cl)cc2)[nH]1`, `O=C(CN(C(=O)c1csnn1)c1ccc(Cl)cc1)NCCc1ccccc1` is lower in “hERG current change (%, negative = inhibition) at 10uM” value: 15.4% for the first, -5.16% for the second.

Compared with `COc1cc(NC(=O)c2cc3ccccc3o2)c(OC)cc1Br`, `O=C(O)c1cc2c(cn1)[nH]c1ccccc12` is higher in “hERG current change (%, negative = inhibition) at 10uM” value: 5.55% for the first, 10.9% for the second.

Going from `O=[N+]([O-])c1ccc(N=Nc2ccc(O)cc2O)cc1` to `CCCCn1c(O)c(N=Nc2ccccn2)c2ccccc21`, the “hERG current change (%, negative = inhibition) at 10uM” value falls from 28.4% to 7.6%.

Compared with `Cc1ccc(N(CC(=O)NCCc2ccccc2)C(=O)c2csnn2)cc1`, `O=C(CN(C(=O)c1csnn1)c1ccc(F)cc1)NCCc1ccccc1` is higher in “hERG current change (%, negative = inhibition) at 10uM” value: -15.4% for the first, 7.95% for the second.

First: CC(C)c1ccc(N(CC(=O)NCCc2ccccc2)C(=O)c2csnn2)cc1
Second: CC1CCC(C(C)C)C(OC(=O)Cn2nnc3c(cnn3-c3ccccc3)c2=O)C1 (stereo not shown)
The “hERG current change (%, negative = inhibition) at 10uM” value of the first is lower: -60% for the first, 3.74% for the second.

First: CCOC(=O)c1c(NC(=O)C2C3C=CC(C3)C2C(=O)O)sc2c1CC(C)CC2 (stereo not shown)
Second: CCOC(=O)c1c(NC(=O)C2C3C=CC(C3)C2C(=O)O)sc2c1CCC(C)C2 (stereo not shown)
The “hERG current change (%, negative = inhibition) at 10uM” value of the first is higher: 19.6% for the first, -6.93% for the second.

Going from `CCCOC(=O)c1c(NC(=O)C2C3C=CC(C3)C2C(=O)O)sc2c1CCC(C)C2` (stereo not shown) to `CC1CCC(C(C)C)C(OC(=O)COC(=O)c2ccc(=O)[nH]c2)C1` (stereo not shown), the “hERG current change (%, negative = inhibition) at 10uM” value rises from -59.3% to -8.28%.

First: CC1CCC(C(C)C)C(OC(=O)C[n+]2cccc(C(N)=O)c2)C1.[Cl-] (stereo not shown)
Second: CC1CCC(C(C)C)C(OC(=O)COC(=O)c2cccn2C)C1 (stereo not shown)
The “hERG current change (%, negative = inhibition) at 10uM” value of the first is lower: 7.66% for the first, 16.1% for the second.

Going from `CC1CCC(C(C)C)C(OC(=O)Cn2c(-c3ccccc3)[n+](C)c3ccccc32)C1.[Cl-]` (stereo not shown) to `CC1CCC(C(C)C)C(OC(=O)COC(=O)c2ccc(N)cc2)C1` (stereo not shown), the “hERG current change (%, negative = inhibition) at 10uM” value rises from -77.3% to 6.47%.

Going from `CC1CCC(C(C)C)C(OC(=O)CSc2nnc(N)s2)C1` (stereo not shown) to `CC1CCC(C(C)C)C(OC(=O)CSc2n[nH]c(=O)[nH]c2=O)C1` (stereo not shown), the “hERG current change (%, negative = inhibition) at 10uM” value falls from 3.01% to -19.9%.
